In PubChem BioAssay:
Activity calls are given as the source filed them.

How the values were obtained:
[1] = tested on: Human papillomavirus type 1a protein E7 (residues 44-93); assay: HPV1a E7 fragment binders on microarrays, primary screen, biochemical, small-molecule microarray, residues 44-93, 635 nm fluorescence (AID 1108); conditions: small-molecule microarray binding, fluorescence 635 nm; higher = more signal;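 also: E7 fragment applied at 1 µg/mL in TBST for 1 h at 4 C; score combines spot fluorescence with its signal to noise ratio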
[2] = modulators of HCV replicon luciferase signal, primary screen, HCV replication inhibitor project, Huh7 cells, luciferase reporter (AID 1109); conditions: 48 h, higher = more signal;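 also: huh7 hepatoma cells harbouring a luciferase neomycin HCV replicon reporter; luciferase luminescence as measure of HCV replicon replication; test concentration not given here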
[3] = target: Left-right determination factor 2 (Homo sapiens) (UniProt O00292); assay: LEFTY2 binders on small-molecule microarrays, primary screen, biochemical, small-molecule microarray, 635 nm fluorescence scan (AID 1110); conditions: LEFTY2 binding, higher = more signal
[4] = target: Calmodulin-1 (Homo sapiens) (UniProt P0DP23); assay: CALM1 binders on microarrays, EGTA buffer, profiling panel, biochemical, small-molecule microarray, Cy5-labelled CALM1 (AID 1111); conditions: Cy5-CALM1 binding fluorescence, higher = more signal;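 also: labelled calmodulin applied in Tris saline Tween buffer holding calcium plus EGTA and DTT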
[5] = target: Calmodulin-1 (Homo sapiens) (UniProt P0DP23); assay: calcium-bound CALM1 binders on microarrays, profiling panel, artefact control for SMM control-protein annotation, biochemical, small-molecule microarray, Cy5-labelled CALM1, plus calcium (AID 1112); conditions: Cy5-CALM1 binding fluorescence, higher = more signal;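 also: score merges spot fluorescence with signal to noise from triplicate slides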
[6] = small-molecule microarray binders of probe aWnt5a, primary screen, biochemical, biotinylated probe, 635/667 nm fluorescence (AID 1113); conditions: higher = more signal;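 also: score merges 667 nm fluorescence intensity with signal-to-noise per printed feature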
[7] = small-molecule microarray binders of probe aShh, primary screen, biochemical, biotinylated probe, 635/667 nm fluorescence (AID 1114); conditions: higher = more signal;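 also: probe is biotin-labelled aShh protein from a stem cell growth factor screen; measures binding of labelled protein to compounds printed on the slide; score merges feature fluorescence at 667 nm with signal-to-noise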
[8] = small-molecule microarray binders of probe aNog, primary screen, biochemical, biotinylated probe, 635/667 nm fluorescence (AID 1115); conditions: higher = more signal;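 also: probe is biotinylated aNog protein used at 0.15 µg/mL for 1 h at 4 C; z-score combines 667 nm fluorescence of each spot with its signal to noise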
[9] = target: Torsin-1A-interacting protein 1 (Homo sapiens) (UniProt Q5JTV8); assay: LAP1 binders from COS7 cell lysate, primary screen, small-molecule microarray, 635/667 nm fluorescence (AID 1116); conditions: COS7-hLAP1 lysate binding, 635 nm fluorescence, higher = more signal
[10] = target: Alpha-bungarotoxin (Bungarus multicinctus) (UniProt P60615); assay: alpha-bungarotoxin binders on microarray, profiling panel, artefact control for SMM control protein annotation, biochemical, small-molecule microarray, Alexa647 label, 635/667 nm fluorescence (AID 1117); conditions: alpha-BTX-A647 binding fluorescence, higher = more signal
Albumin (Bos taurus) = Albumin (Bos taurus) (UniProt P02769); assay: bovine serum albumin binders on microarray, profiling panel, artefact control for SMM control protein annotation, biochemical, small-molecule microarray, Alexa647 label, 635/667 nm fluorescence (AID 1118); conditions: BSA-A647 binding, fluorescence 635 nm, higher = more signal;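 also: score merges 667 nm emission intensity and signal-to-noise per printed compound spot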
[11] = small-molecule microarray binders of probe aXIP, primary screen, biochemical, NeuroSMM set, 635/667 nm fluorescence (AID 1119); conditions: higher = more signal, called active from +8 up or from −8 down;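 also: probe is the protein aXip251-270 applied at 1 µg/mL to compound-printed slides; binding of probe to printed compounds measured as 667 nm fluorescence plus signal to noise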
[12] = small-molecule binders of probe aNOTCH3, primary screen, biochemical, small-molecule microarray, 635/667 nm fluorescence (AID 1120); conditions: higher = more signal;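 also: probe is a biotin-tagged antibody raised against NOTCH3 rather than NOTCH3 protein; score merges spot fluorescence near 667 nm with spot signal to noise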
[13] = small-molecule binders of probe aNOTCH2, primary screen, biochemical, small-molecule microarray, 635/667 nm fluorescence (AID 1121); conditions: higher = more signal;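 also: score merges feature fluorescence read at 667 nm with its signal to noise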
[14] = target: Carbonic anhydrase 2 (Homo sapiens) (UniProt P00918); assay: CAII small-molecule binders, profiling panel, biochemical, small-molecule microarray, Alexa647-labelled CAII (AID 1122); conditions: CAII-A647 binding fluorescence, higher = more signal
[15] = COS7 lysate on small-molecule microarray, probe aHis, 635 nm (AID 1123); conditions: COS7 cell lysate, fluorescence, higher = more signal;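 also: z-score combines 667nm fluorescence intensity with signal-to-noise per printed compound spot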
[16] = compound binding in COS7 lysate, probe aLAP1, primary screen, cell lysate, small-molecule microarray (AID 1124); conditions: probe aLAP1, fluorescence, higher = more signal;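 also: lysate comes from COS7 cells expressing LAP1 and is applied at 0.3 µg/mL; score merges spot fluorescence near 667 nm with signal-to-noise over triplicate slides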
Sam68 (KHDRBS1) = assay: Sam68 small-molecule binders, primary screen, biochemical, small-molecule microarray, 635 nm fluorescence (AID 1125); conditions: small-molecule microarray binding, higher = more signal;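 also: score merges 667 nm channel intensity with signal to noise over triplicate slides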
[17] = tested on: Chordin-like protein 2 (CHRDL2); assay: CHRDL2 small-molecule binders, primary screen, biochemical, small-molecule microarray, 635 nm fluorescence (AID 1126); conditions: small-molecule microarray binding, fluorescence 635 nm; higher = more signal;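 also: printed compound slides probed with Chrdl2 protein at 4 µg/mL for 1 h at 4 C; score merges 667 nm emission intensity with signal to noise over three replicate slides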
[18] = target: Concanavalin-A (Canavalia ensiformis) (UniProt P02866); assay: ConA small-molecule binders, primary screen, artefact control for SMM control protein annotation, biochemical, small-molecule microarray, Alexa647 label, 635 nm (AID 1127); conditions: ConA-A647 binding fluorescence, higher = more signal;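 also: z combines 667 nm emission intensity with signal-to-noise across three replicate slides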
Chain of Concanavalin-A (Canavalia ensiformis) (P02866 whole entry, looked up): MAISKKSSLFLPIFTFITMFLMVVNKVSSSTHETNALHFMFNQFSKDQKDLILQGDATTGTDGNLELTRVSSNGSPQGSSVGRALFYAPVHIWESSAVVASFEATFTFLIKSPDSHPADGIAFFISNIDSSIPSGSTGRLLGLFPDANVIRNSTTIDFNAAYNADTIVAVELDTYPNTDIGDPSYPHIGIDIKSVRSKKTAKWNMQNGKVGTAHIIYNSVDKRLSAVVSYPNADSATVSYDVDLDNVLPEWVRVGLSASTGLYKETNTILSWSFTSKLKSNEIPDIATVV

Chain of Alpha-bungarotoxin (Bungarus multicinctus) (P60615 whole entry, looked up): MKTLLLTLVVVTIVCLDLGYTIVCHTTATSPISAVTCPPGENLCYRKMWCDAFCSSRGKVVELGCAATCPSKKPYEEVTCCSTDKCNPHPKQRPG
Chain of Torsin-1A-interacting protein 1 (Homo sapiens) (Q5JTV8 whole entry, looked up): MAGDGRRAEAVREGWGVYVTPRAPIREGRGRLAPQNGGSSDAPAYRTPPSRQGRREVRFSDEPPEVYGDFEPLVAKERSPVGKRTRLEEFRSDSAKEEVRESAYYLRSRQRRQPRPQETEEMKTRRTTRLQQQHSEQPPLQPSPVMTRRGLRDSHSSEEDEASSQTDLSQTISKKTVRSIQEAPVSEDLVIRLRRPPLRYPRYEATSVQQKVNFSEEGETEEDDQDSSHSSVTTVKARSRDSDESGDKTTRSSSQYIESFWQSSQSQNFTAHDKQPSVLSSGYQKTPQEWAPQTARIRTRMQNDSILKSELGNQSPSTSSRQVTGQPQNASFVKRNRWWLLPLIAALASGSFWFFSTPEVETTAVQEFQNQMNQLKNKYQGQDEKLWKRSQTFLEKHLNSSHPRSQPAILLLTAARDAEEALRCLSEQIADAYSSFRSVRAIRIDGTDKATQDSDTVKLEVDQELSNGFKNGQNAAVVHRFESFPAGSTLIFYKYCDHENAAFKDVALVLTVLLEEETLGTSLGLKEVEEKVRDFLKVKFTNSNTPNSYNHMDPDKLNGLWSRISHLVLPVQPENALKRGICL
Chain of Albumin (Bos taurus) (P02769 whole entry, looked up): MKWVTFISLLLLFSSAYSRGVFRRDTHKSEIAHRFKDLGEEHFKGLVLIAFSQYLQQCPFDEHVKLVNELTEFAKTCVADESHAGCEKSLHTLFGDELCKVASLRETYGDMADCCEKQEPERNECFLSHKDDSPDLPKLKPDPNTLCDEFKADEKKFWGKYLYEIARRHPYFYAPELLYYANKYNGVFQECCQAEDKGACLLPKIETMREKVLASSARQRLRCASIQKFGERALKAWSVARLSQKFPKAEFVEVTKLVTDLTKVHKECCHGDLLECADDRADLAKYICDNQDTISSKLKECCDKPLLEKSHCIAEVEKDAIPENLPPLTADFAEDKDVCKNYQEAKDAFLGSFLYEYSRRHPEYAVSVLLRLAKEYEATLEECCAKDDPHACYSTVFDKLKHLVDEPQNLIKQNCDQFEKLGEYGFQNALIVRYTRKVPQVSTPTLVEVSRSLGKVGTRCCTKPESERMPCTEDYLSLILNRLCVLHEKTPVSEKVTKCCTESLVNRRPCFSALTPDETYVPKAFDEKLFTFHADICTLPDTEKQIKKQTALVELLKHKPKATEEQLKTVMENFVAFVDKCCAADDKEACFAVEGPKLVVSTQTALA
Chain of Left-right determination factor 2 (Homo sapiens) (O00292 whole entry, looked up): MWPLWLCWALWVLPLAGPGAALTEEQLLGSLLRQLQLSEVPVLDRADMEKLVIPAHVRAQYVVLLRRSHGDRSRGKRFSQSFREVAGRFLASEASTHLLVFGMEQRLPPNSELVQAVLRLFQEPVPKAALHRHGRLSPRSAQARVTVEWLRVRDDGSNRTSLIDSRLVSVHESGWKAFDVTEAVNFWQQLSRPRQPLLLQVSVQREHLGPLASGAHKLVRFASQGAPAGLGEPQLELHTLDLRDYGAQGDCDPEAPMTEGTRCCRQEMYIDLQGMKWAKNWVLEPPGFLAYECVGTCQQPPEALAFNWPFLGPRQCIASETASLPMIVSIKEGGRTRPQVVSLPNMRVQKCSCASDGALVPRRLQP

SMILES	composite z-score [1]	z-score [2]	composite z-score [3]	composite z-score [4]	composite z-score [5]	composite z-score [6]	composite z-score [7]	composite z-score [8]	composite z-score [9]	composite z-score [10]	composite z-score (Albumin (Bos taurus))	composite Z-score [11]	composite z-score [12]	composite z-score [13]	composite z-score [14]	composite z-score [15]	composite z-score [16]	composite z-score (Sam68 (KHDRBS1))	composite z-score [17]	composite z-score [18]
C=CCN1C(=O)[C@]2(CCC(=O)OC(C)(C)C)N=C(c3ccc(OCCCO)cc3)O[C@@H]2c2ccccc21	0.841	-2.91	0.272	1.23	-0.0414	-0.0441	0.131	-0.292	0.423	1.38	-0.361	-0.014 (inactive)	0.185	-0.118	0.256	1.38	0.023	0.587	0.281	1.14
C=CCC(OC(C)=O)[C@@H]1[C@@H](N(Cc2ccc(-c3cccc(C(F)(F)F)c3)o2)C(=O)Cc2ccc(OC)cc2)c2cc(OCCCO)ccc2N1C(=O)c1ccc(-c2ccccc2)cc1 (stereo not given in full)	-0.433	0.278	-0.164	-0.364	-0.341	0.0079	-0.0793	-0.577	-0.205	1.13	0.0925	-0.4 (inactive)	0.0711	0.0178	0.251	0.206	-0.155	0.272	0.121	-0.94
CCCCCN1CC=CC23O[C@@H]4/C=C\CCCOC(=O)C4[C@H]2C(=O)N(C(C)CO)[C@@H]3C1=O (stereo not given in full)	-0.141	-0.646	-1.67	-0.452	-0.254	-0.203	-0.181	-0.0057	-0.111	2.97	0.356	0.0199 (inactive)	-0.427	-0.169	0.839	0.626	-0.0467	0.0008	-1.14	-0.734
COc1cc(NN2C(C(O)c3ccco3)C=CC3C(=O)N(C)C(=O)C32)cc(OC)c1OC (stereo not given)	0.02	-0.0965	0.173	0.723	-0.0913	0.107	0.394	0.415	0.447	0.509	0.593	0.319 (inactive)	0.313	0.267	0.738	0.815	-0.0901	0.633	0.861	0.215
CCCC[C@@H](O)C1=C(COC)C[C@H]2C(=O)N(C)C(=O)[C@H]2[C@H]1CO	0.0944	-0.338	0.822	-0.419	-0.573	-0.0417	-0.138	-0.267	0.13	-0.165	0.277	0.0275 (inactive)	-0.139	-0.217	0.183	-0.419	0.0048	-0.0046	0.831	0.256
COc1cc(NN2C(C(O)c3cc(OC)c(OC)c(OC)c3)C=CC3C(=O)N(C)C(=O)C32)cc(OC)c1OC (stereo not given)	1.09	-0.336	-0.229	1.34	0.278	0.0599	0.23	0.849	0.904	1.24	1.03	0.328 (inactive)	0.499	-0.0028	0.67	2.77	0.0495	1.23	0.0976	0.894
O=C(NCCN1CCOCC1)[C@@H]1c2ccccc2C(=O)N(C2Cc3ccccc3C2)[C@H]1c1ccc(CO)cc1	1.4	-1.42	-1.57	-0.472	-0.301	-0.23	-0.13	-0.447	0.554	0.776	0.268	-0.27 (inactive)	-0.223	0.0129	0.498	0.866	1.77	1.01	-0.419	0.466
O=C1O[C@@H](c2ccccc2)[C@@H](c2ccccc2)N2[C@@H](c3ccc(O)cc3)[C@]3(C(=O)Nc4ccc(C#CCCO)cc43)[C@@H](C(=O)N3CCN(c4ncccn4)CC3)[C@H]12	0.99	-0.671	0.787	-0.587	-0.948	-0.512	-0.232	0.498	0.255	0.101	-0.777	0.698 (inactive)	0.148	-0.457	0.523	0.457	-0.143	1.11	1.14	1.12
C=C[C@@H](CO)N(Cc1ccc(OC)cc1)S(=O)(=O)c1ccc(Br)cc1	0.19	-1.25	0.211	-0.0366	-0.213	0.0377	-0.0709	-0.201	0.572	-0.0436	0.131	-0.0461 (inactive)	-0.147	-0.0078	0.352	0.31	-0.345	0.388	0.231	0.241
N#Cc1ccc(NN2C(C(O)c3ccc(Br)cc3)C=CC3C(=O)N(c4ccccc4)C(=O)C32)cc1 (stereo not given)	-1.46	-0.431	0.503	1.53	0.141	0.234	0.162	2.03	1.14	2.36	0.539	0.718 (inactive)	0.43	0.357	0.721	3.24	1.35	0.83	0.195	1.07
C#CCN(Cc1ccccc1Br)[C@H](/C=C/c1ccccc1)[C@@H](O)Cc1ccccc1	0.169	-1.42	-0.81	-1.03	0.41	-0.128	-0.124	0.0108	-0.354	0.192	-0.33	0.258 (inactive)	-0.226	-0.167	-0.128	0.222	0.163	0.446	0.129	-1.01
COCC(=C=CC[C@H](O)c1ccc(CO)o1)CCO	0.76	-0.793	0.173	-0.0876	-0.249	0.0108	-0.0119	0.502	-0.0673	0.818	0.0697	0.701 (inactive)	0.0066	-0.14	0.748	1.27	-0.0497	0.601	0.0549	0.494
